PubChem BioAssay AID686940 (The Scripps Research Institute Molecular Screening Center, 2013)
About 2,600 (0.7%) of roughly 370,000 compounds were called active. Shown is part of a subset that was picked to be rich in actives. A number with no mark means an inactive call.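 Rule for the calls: active = inhibition above a per-plate cutoff, mean inhibition of test wells between control levels plus 3 SD (cut at about 38% in these data); inactive = the rest.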

biological target: COUP transcription factor 2 (Homo sapiens) (UniProt P24468); experiment: NR2F2 transcriptional activity inhibitors, primary screen, cell-based, luciferase reporter, HEK293T, luminescence (AID 686940); conditions: HEK293T NGFI-A luciferase reporter, at 8.6 µM, hits give high values;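 note: cells cotransfected with COUP-TFII expression vector driving the NGFI-A reporter; 0% = median of COUP-TF2 test wells and 100% = reporter-only cells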
Sequence (P24468 whole entry, looked up): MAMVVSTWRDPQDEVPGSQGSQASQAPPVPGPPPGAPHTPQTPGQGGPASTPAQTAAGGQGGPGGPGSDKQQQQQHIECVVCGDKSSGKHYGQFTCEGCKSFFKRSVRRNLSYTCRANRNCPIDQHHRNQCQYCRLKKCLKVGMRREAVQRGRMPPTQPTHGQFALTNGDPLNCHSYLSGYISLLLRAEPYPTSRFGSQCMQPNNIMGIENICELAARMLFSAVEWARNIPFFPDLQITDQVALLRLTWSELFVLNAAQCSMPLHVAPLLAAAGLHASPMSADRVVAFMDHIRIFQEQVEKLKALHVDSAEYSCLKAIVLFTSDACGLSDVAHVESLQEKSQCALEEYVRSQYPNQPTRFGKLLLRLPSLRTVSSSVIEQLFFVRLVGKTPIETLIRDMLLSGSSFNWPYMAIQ

In the case of `COc1ccc2c(c1)c(=Cc1ccc(N(C)C)cc1)c1cc(-c3ccccc3)[n+](C)n12`, the inhibition is reported as 76.4% (active).
With `C=CCNc1ncnc2ccc(Br)cc12` the inhibition was 48.3% (active).
`COc1cc(/C=C/C(=O)n2cnc3ccccc32)cc(OC)c1OC` was tested, and the inhibition was 47.1% (active).
In the case of `COc1cccc2c1C(=O)c1c(O)c3c(c(O)c1C2=O)CC(O)(C(C)=NNC(=O)c1ccc(Cl)c(Cl)c1)CC3OC1CC(N)C(O)C(C)O1` (stereo not given), the inhibition is reported as 52.1% (active).
With `CCc1cc(-c2nnn(CCC3COCCO3)c2CC)ccc1-c1cn(Cc2ccc3ccccc3c2)nn1` (stereo not given) the inhibition was 57.9% (active).
For `CN(C(=O)CN1CCN(c2cc(-c3ccc(OCc4ccccc4)cc3)ncn2)CC1)c1ccccc1`, the inhibition was 60.6% (active).
With `O=C(Nc1nc(-c2ccc3c(c2)OCO3)cs1)c1ccncc1` the inhibition was 52.5% (active).
With `CC(=O)Nc1ccc(-c2csc(NC(=O)Nc3ccccc3)n2)cc1` the inhibition was 60.9% (active).
For `CCCCNc1nc2c(c(=O)n(C)c(=O)n2C)n1Cc1cccc(OC)c1`, the inhibition was 53.5% (active).
In the case of `O=c1oc2ccccc2cc1-c1cn(-c2ccccc2)c(=S)[nH]1`, the inhibition is reported as 81.6% (active).
In the case of `O=C(OC12CC3CC(CC(C3)C1)C2)c1ccc(NCc2cc(O)ccc2O)cc1`, the inhibition is reported as 82.7% (active).
`COc1ccc(/C=C2/SC(=O)N(CCCCCC(=O)Nc3ccccc3C(=O)O)C2=S)cc1` was tested, and the inhibition was 48% (active).
`O=C(Nc1ccc(CSc2ccccc2)cc1)c1ccc(CN2CCOCC2)cc1` was tested, and the inhibition was 68.5% (active).
For `Cc1ccc(OCC(=O)Nc2ccc(N3CCN(C(=O)c4ccco4)CC3)cc2)c(C)c1`, the inhibition was 44.3% (active).

First: COC(=O)C1CN(CC(C)C)CCS(=O)(=O)N1Cc1ccc(F)cc1 (stereo not given)
Second: COc1cccc(N2CCN(CC(=O)N(C)Cc3ccc(F)cc3)CC2)c1
The inhibition of the first is higher: 6.54% for the first, 1.56% for the second.

Compared with `Cc1nc(CNc2ncnc3ccc(-c4ccc5c(c4)OCO5)cc23)cs1`, `CC(O)(c1cccc(F)c1)c1nc(-c2ccc3c(c2)OCO3)cs1` (stereo not given) is lower in inhibition: 10.5% for the first, 8.11% for the second.

Compared with `COc1ccc(Cn2cc(COC(=O)N(C)Cc3ccccc3)nn2)cc1`, `CCCNC(=O)c1ccccc1NC(=O)CSCc1ccc(OC)cc1` is higher in inhibition: 3.65% for the first, 10.2% for the second.

First: Nc1[nH]c(/C=C2/CCCCC2n2[nH]c(=O)n(-c3ccccc3)c2=O)c(Cc2ccccc2)[n+]1Cc1ccccc1 (stereo not given)
Second: COC(=O)[C@]12C[C@H](CC(=O)NCc3ccccc3)C(=O)N(Cc3ccccc3)C1=C[C@H](COCc1ccccc1)O[C@@H]2C
The inhibition of the first is higher: 10.8% for the first, 7.28% for the second.

Going from `COc1cc(/C=C/C(=O)N2CCc3ccccc3C2)cc(OC)c1OC` to `COc1cc(C(O)c2nc3ccccc3n2C)cc(OC)c1OC` (stereo not given), the inhibition rises from -52.5% to 10.1%.

Going from `COC(=O)C12C=C3CC(c4ccccc4)=C3C(=O)N1Cc1[nH]c3ccccc3c1C2` (stereo not given) to `O=C(Nc1ccccc1C(=O)N1CCOCC1)c1ccc(CSc2ccccc2)cc1`, the inhibition rises from 5.87% to 6.62%.

Compared with `CN(C)[C@H]1CCN(c2cccc3c2S(=O)(=O)N2CC[C@H](C2)O3)C1`, `O=C1CC[C@@]23CCCN2C(=O)CCC[C@H]3[C@H]1Cc1ccccc1` is higher in inhibition: -16.6% for the first, -3.33% for the second.

Going from `CCOC(=O)C1=C(C)NC2=C(C(=O)CC(C)(C)C2)C1c1ccc2c(c1)OCO2` (stereo not given) to `CCc1ccccc1NC(=O)c1cc(-c2ccc3c(c2)OCO3)on1`, the inhibition falls from 13.2% to -0.24%.

Going from `COC(=O)[C@]12C[C@H](CC(=O)N3CCOCC3)C(=O)N(Cc3ccc(Cl)cc3Cl)C1=C[C@H](COCc1ccccc1)O[C@@H]2C` to `COC(=O)[C@]12C[C@H](CC(=O)NCc3ccccc3)C(=O)N(CCC3=CCCCC3)C1=C[C@H](C(C)C)O[C@@H]2C1CC1`, the inhibition rises from -11.3% to 2.64%.

First: CCOc1ccc(OCc2ccc(C(=O)N(C)c3ccccc3)o2)cc1
Second: CCCC[C@H](C(=O)N(CC)c1ccccc1)[C@@H](O)c1ccc2ccccc2c1
The inhibition of the first is lower: -8.76% for the first, -0.42% for the second.

Compared with `CCOC(=O)c1csc(NC(=O)Nc2cccc(OC)c2)n1`, `COc1ccc(CC(N)c2csc(NC(=O)Nc3ccc(C(C)C)cc3)n2)cc1` (stereo not given) is higher in inhibition: -7.28% for the first, 15.8% for the second.

Compared with `Cn1c(=O)c2c(nc(NCc3ccccc3)n2CC(N)=O)n(C)c1=O`, `CCn1c(NCCc2ccc(OC)c(OC)c2)nc2c1c(=O)n(C)c(=O)n2C` is lower in inhibition: 4.42% for the first, -1.49% for the second.

Compared with `O=C(NC1CCCCN(Cc2cccc(C(F)(F)F)c2)C1=O)c1ccccc1I` (stereo not given), `Cc1ccc(CN2CCCCC(NC(=O)C3CCCCC3)C2=O)cc1` (stereo not given) is lower in inhibition: 22.4% for the first, 2.64% for the second.

First: CCC(=O)Nc1ccc2c(c1)C(=O)N(C)[C@@H]1CC[C@@H](CC(=O)NCCc3ccccc3)O[C@H]1CO2
Second: C[C@@H](NC(=O)c1ccccc1OCC(=O)Nc1ccc(I)cc1)C(=O)N(C)Cc1ccccc1
The inhibition of the first is higher: 19% for the first, 3.89% for the second.

First: CC(C)N1CCCCC(NC(=O)C(C)(C)C)C1=O (stereo not given)
Second: CC(=O)OCCN1CCCC12CCC(c1ccccc1)CC2 (stereo not given)
The inhibition of the first is higher: 0.07% for the first, -6.1% for the second.

Going from `O=C(NCCc1c[nH]c2ccccc12)OCc1cn(-c2c(F)cccc2F)nn1` to `CCC(CO)Nc1cccc2c1S(=O)(=O)N(Cc1cn(Cc3ccccc3C(F)(F)F)nn1)Cc1ccccc1O2` (stereo not given), the inhibition falls from -1.45% to -2%.

Going from `COc1ccc(CCNC(=O)CSc2nc3c([nH]2)c(=O)n(C)c(=O)n3C)cc1` to `COc1ccc(-n2c(SCC(=O)Nc3ccc(C)c(Cl)c3)nc3ccccc3c2=O)cc1`, the inhibition rises from -4.66% to 2.13%.

Compared with `CC(CCN1CCC(C(O)(c2ccccc2)c2ccccc2)CC1)Oc1ccc(C(F)(F)F)cc1` (stereo not given), `COc1ccc(NC(=O)CCCN2C(=O)C(c3ccccc3)Oc3cccnc32)cc1` (stereo not given) is lower in inhibition: 9.47% for the first, -1.91% for the second.

Compared with `CCN(CC)C(=O)CC[C@H]1CC[C@]2(CCCN(Cc3ccc(Cl)cc3)C2)O1`, `C/C(CCc1ccccc1)=N\NC(=O)c1ccc(CN2CCOCC2)cc1` is higher in inhibition: -15.6% for the first, -14.4% for the second.

First: COc1ccc(CN2C(=O)N3Cc4cc(OC)ccc4C3CS2(=O)=O)cc1 (stereo not given)
Second: O=C(COc1ccccc1)Nc1ccc(N2CCN(C(=O)c3cccs3)CC2)cc1
The inhibition of the first is higher: -0.26% for the first, -0.29% for the second.

`Cc1ccc(NC(=O)C(c2ccccc2)N2CCN(C(=O)c3ccco3)CC2)cc1` (stereo not given) gave an inhibition of 3.53%.
